# According to PubChem BioAssay AID588342 (National Center for Advancing Translational Sciences (NCATS), 2011):
# Screen size: about 360,000 compounds; about 25,000 (6.9%) were called active. Another 9% or so got no clear call; they are omitted. Calls come from the whole dose curve; as a rule, active = well fitted inhibition curve with a large enough effect; inconclusive = small, poorly fitted or top-dose-only effect; inactive = flat fitted curve, though single readings scatter. What follows is part of a selection rich in actives, with near analogues and random picks from the rest.
# Biological target: Luciferin 4-monooxygenase (Photinus pyralis) (UniProt P08659)
# Sequence (P08659 whole entry, looked up): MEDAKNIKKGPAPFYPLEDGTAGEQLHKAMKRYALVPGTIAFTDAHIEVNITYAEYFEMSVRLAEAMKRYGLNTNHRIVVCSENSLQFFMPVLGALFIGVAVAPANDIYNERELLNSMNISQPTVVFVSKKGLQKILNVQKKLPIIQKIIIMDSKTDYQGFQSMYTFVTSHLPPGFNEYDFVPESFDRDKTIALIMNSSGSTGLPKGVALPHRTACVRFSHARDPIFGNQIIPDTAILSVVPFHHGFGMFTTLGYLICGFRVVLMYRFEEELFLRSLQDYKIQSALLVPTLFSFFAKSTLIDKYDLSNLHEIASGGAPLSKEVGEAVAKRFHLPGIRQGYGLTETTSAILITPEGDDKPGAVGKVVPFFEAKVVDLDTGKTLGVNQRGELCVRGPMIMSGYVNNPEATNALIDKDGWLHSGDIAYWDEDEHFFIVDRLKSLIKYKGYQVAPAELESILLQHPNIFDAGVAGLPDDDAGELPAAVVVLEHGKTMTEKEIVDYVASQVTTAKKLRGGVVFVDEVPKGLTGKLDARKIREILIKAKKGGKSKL
# Assay: qHTS profiling assay for firefly luciferase inhibitor/activator using purifed enzyme and Km concentrations of substrates (counterscreen for miR-21 project); note: nearly all actives have a fitted effect of over 55% in size;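 for activity change, negative = inhibition: plate controls were vehicle for no effect and reference inhibitor for full effect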
# Settings: purified FLuc, luminescence inhibition; series mostly up to 57.5 µM; activity change, negative = inhibition: at the top concentration
# How it was run: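 Biochemical qHTS of compounds, final roughly 60 µM downward over six points, against 10 nM purified firefly luciferase using Km concentrations of substrates (10 uM D-luciferin, 10 uM ATP) in Tris acetate pH 7.5 buffer; luminescence output.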
# Potency is the fitted concentration of half-maximal effect.
SMILES,"activity change, negative = inhibition",Potency
NC(=O)COc1ccc(NC(=O)c2ccccc2-c2ccccc2)cc1,0.603% (inactive),–
CN(c1ccccc1)S(=O)(=O)c1ccc(Cl)c(C(=O)NCCc2c[nH]c3ccccc23)c1,1.57% (inactive),–
COc1ccc2oc(C(=O)NCc3ccco3)c(C)c2c1,–,16.9 µM (active)
CC(=O)Nc1cc(C(=O)NCc2ccc(F)cc2Cl)ccc1Sc1ccc(Cl)cc1,-11.1% (inactive),–
CN1CCN(Cc2c(C(=O)N3CCc4ccccc4C3)nc3ccc(Cl)cn23)CC1,0.908% (inactive),–
COc1cccc(NC(=O)N2CCN(C(=O)c3nsc4ccccc34)CC2)c1,5.08% (inactive),–
Cc1ccc2oc3c(c(=O)c2c1)C(c1ccc(O)cc1)N(Cc1ccc2c(c1)OCO2)C3=O (configuration not stated),0.475% (inactive),–
CN1C(=O)c2[nH]nc(-c3ccc(F)cc3)c2C1c1ccccn1 (configuration not stated),-3.01% (inactive),–
Cc1ccc(S(=O)(=O)c2ccc(Cl)cc2)cc1S(=O)(=O)NC(C(=O)O)C(C)C (configuration not stated),-1.66% (inactive),–
CSc1ccc(C2C(C(=O)Nc3ccccc3)=C(C)Nc3nc4ccccc4n32)cc1 (configuration not stated),-0.306% (inactive),–
CCS(=O)(=O)N1CCc2cc(C(=O)NCc3ccc(OC)cc3)ccc21,5.07% (inactive),–
COc1ccc(-c2cn3cccnc3n2)cc1,–,13.5 µM (active)
COc1cccc(/C=C2\C=C(c3ccc(C)cc3)OC2=O)c1OC(C)=O,–,15.1 µM (active)
CCCCc1nnc(NC(=O)CSc2nc(N)cc(=O)[nH]2)s1,-14.7% (inactive),–
O=C(Cn1nc(Cc2cccnc2)c2ccccc2c1=O)N1CCN(c2ccccc2F)CC1,-2.35% (inactive),–
NCCCCCC(=O)N/N=C/c1ccc2nccnc2c1,-0.587% (inactive),–
CC(Sc1oc(-c2ccco2)nc1S(=O)(=O)c1ccc(Br)cc1)c1ccccc1 (configuration not stated),3.32% (inactive),–
COc1ccc(Cl)cc1NC(=O)CN(C)CC(=O)Nc1ccc2c(c1)OCO2,3.37% (inactive),–
CC(=O)c1c(C)oc2ccc(NS(=O)(=O)c3ccc(C(=O)O)cc3)cc12,-0.624% (inactive),–
O=C(Nc1ccc(S(=O)(=O)N2CCc3ccccc3C2)cc1)c1ccccc1,0.419% (inactive),–
O=C1c2ccccc2C(=O)N1CCCc1nc(-c2ccccc2)no1,-2.23% (inactive),–
CCOc1ccc(NC(=O)c2cc3c(=O)n(Cc4cccs4)ccc3nc2C)cc1,-9.25% (inactive),–
COc1ccc(C(=O)NC2CCN(C(=S)NCCc3ccccc3)CC2)cc1,0.548% (inactive),–

SMILES,"activity change, negative = inhibition",Potency
COc1ccc(CNC(=O)COc2ccccc2C(=O)c2cnn(-c3ccccc3)c2)cc1OC,–,5.36 µM (active)
COc1ccc(CNC(=O)c2cc3c(=O)[nH]c4ccccc4c3s2)cc1,0.566% (inactive),–
CCOC(=O)c1c(C)[nH]c(CCC(=O)NCCCN2CCN(c3cc(C)ccc3C)CC2)c1C,1.17% (inactive),–
CCOC(=O)C1=C(c2ccccc2)Nc2ncnn2C1c1ccc(Cl)cc1 (configuration not stated),-10% (inactive),–
CCOC(=O)c1sc(NC(=O)c2ccncc2)nc1C,–,19 µM (active)
CCn1c(=O)cc(OCC(=O)Nc2cc(Cl)c(OC)cc2OC)c2ccccc21,-0.432% (inactive),–
Cc1ccccc1N1CC(C(=O)Nc2nnc(SCCC3OCCO3)s2)CC1=O (configuration not stated),0.587% (inactive),–
O=C(NC(=S)Nc1ccccc1C(=O)O)c1ccc(-c2ccc(Br)cc2)o1,–,26.9 µM (active)
CC(C)n1ncc2c(C(=O)NCc3ccccc3CN(C)C)cc(C3CC3)nc21,-2.31% (inactive),–
CCc1nn(CC(=O)N2CCN(c3cccc(C(F)(F)F)c3)CC2)c(=O)c2cc3occc3n12,-1.64% (inactive),–
CN(C)c1nc(=Nc2cccc(Cl)c2)ss1,–,3.38 µM (active)
Clc1ccc(CSc2nncn3c2cc2occc23)cc1,-18.1% (inactive),–
O=c1[nH]nc(CSCc2ccccc2Cl)[nH]1,2.07% (inactive),–
O=C(Cn1c(=O)sc2ccccc21)Nc1nc2c(s1)CCCC2,-4.24% (inactive),–
CC(C)(C)c1nc2ccccc2c(=O)n1N1C(=O)c2ccccc2C1=O,3.69% (inactive),–
Cc1n[nH]c(=O)n1-c1ccc(C(C)C)cc1,-3.32% (inactive),–
CCOc1ccc(CCNC(=O)c2csc3c2CCCCC3)cc1,-5.62% (inactive),–
Cc1onc(-c2ccccc2)c1C(=O)NNC(=S)NC(=O)c1ccc(F)cc1,1.17% (inactive),–
Cc1cccc(N(C(=O)Cc2cccs2)C(C(=O)NCc2ccco2)c2ccncc2)c1 (configuration not stated),-0.4% (inactive),–
O=C(NNC(=O)c1cc2c(s1)CCCC2)c1ccccc1,–,26.9 µM (active)
CCOC(=O)c1cc2c(=O)n3ccccc3nc2n(Cc2ccco2)c1=NC(=O)c1ccc(F)cc1,-0.239% (inactive),–
O=C(Nc1nnc(S(=O)(=O)N2CCCc3ccccc32)s1)c1cccc(F)c1,-1.73% (inactive),–
CCOC(=O)CNC(=O)c1cc2c(=O)n3cccc(C)c3nc2s1,-11.1% (inactive),–

SMILES,"activity change, negative = inhibition",Potency
Cc1ccc(S(=O)(=O)NCCC(=O)Nc2cccc(S(N)(=O)=O)c2)cc1C,-0.0392% (inactive),–
CC(C)Cc1nc(Nc2ccc(S(=O)(=O)N3CCCC3)cc2)c2nnn(Cc3ccccc3)c2n1,-0.534% (inactive),–
COc1ccc2ccn(C)c2c1,-2.14% (inactive),–
CN(Cc1cccnc1)C(=O)c1cc(COc2ccc3ncccc3c2)on1,-5.81% (inactive),–
Cc1ccc(NC(=O)CN(C)C(=O)c2ccc(Br)o2)cc1,0.27% (inactive),–
COc1ccc(CNC(=O)COC(=O)c2ccc(C)c(S(=O)(=O)N3CCOCC3)c2)cc1OC,-0.832% (inactive),–
O=C(Nc1cccnc1)c1cc(Cl)ccc1Cl,5.5% (inactive),–
Cc1ccc(-c2nc(COC(=O)c3c(C)noc3C)cs2)cc1,–,9.53 µM (active)
COC(=O)CSc1nnc(NC(=O)CCc2ccccc2)s1,2.62% (inactive),–
O=c1c2c(nc3n1CCCCC3)sc1c(O)cccc12,–,4.26 µM (active)
O=C(Nc1ccc2c(c1)OCO2)c1sc2cc(Cl)ccc2c1Cl,-3.98% (inactive),–
COc1ccc2cc(CNc3ccc(OC)c(OC)c3)c(=O)n(CC(=O)Nc3ccccc3F)c2c1,5.48% (inactive),–
COc1ccc(C)cc1NC(=O)CN1c2cccc3cccc(c23)S1(=O)=O,-0.145% (inactive),–
CCc1ccc(NC(=O)COC(=O)c2cccs2)cc1,–,6.75 µM (active)
c1ccc2c(NC3C4CC5CC(C4)CC3C5)nc(N3CCOCC3)nc2c1 (configuration not stated),0.91% (inactive),–
CN(Cc1ccccc1)c1ccc(-c2nc(-c3ccccc3)no2)cc1[N+](=O)[O-],-3.2% (inactive),–
CCOC(=O)C1CCN(c2c(Nc3cc(C)cc(C)c3)c(=O)c2=O)CC1,-0.907% (inactive),–
COc1ccc(C(=O)Nc2sc(C)c(C)c2CN2CCOCC2)cc1,–,23.9 µM (active)
C/C=C/c1ccc(OCCOc2ccc(C=O)cc2OC)c(OC)c1,11.6% (inactive),–
COc1ccc(C)cc1NC(=O)CCc1c(C)nn(-c2ccc(N3CCOCC3)nn2)c1C,-14.2% (inactive),–
O=C(COC(=O)C1CC2CCCC(C1)C2=O)NC(=O)c1ccccc1 (configuration not stated),-6.45% (inactive),–
